# Test results: PubChem BioAssay (EPA / NIEHS)
# Several values for one entry are separate records, joined by “and”; a condition that tells them apart may be missing. Equal values may be shown once. Records with an inconclusive call do not appear. The source holds several records for some structures; these can differ, active in one and inactive in another. Activity calls are given as the source filed them. Rule for the calls, unless noted: active = hit-call score of the fitted dose curve at least 0.9, where 1 is the maximum; inconclusive = response in the unintended direction; inactive = score below 0.9.
# Legend:
# [1] = biological target: human RAR-related Orphan Receptor beta (RORb), RORB (gene 6096) (UniProt Q92753); experiment: ATG_RORb_TRANS: Attagene TRANS-FACTORIAL HepG2 Assay for human RAR-related Orphan Receptor beta (RORb) (AID 2283010)
# Sequence of human RAR-related Orphan Receptor beta (RORb), RORB (gene 6096) (Q92753 whole entry, looked up, the tested form may be a part): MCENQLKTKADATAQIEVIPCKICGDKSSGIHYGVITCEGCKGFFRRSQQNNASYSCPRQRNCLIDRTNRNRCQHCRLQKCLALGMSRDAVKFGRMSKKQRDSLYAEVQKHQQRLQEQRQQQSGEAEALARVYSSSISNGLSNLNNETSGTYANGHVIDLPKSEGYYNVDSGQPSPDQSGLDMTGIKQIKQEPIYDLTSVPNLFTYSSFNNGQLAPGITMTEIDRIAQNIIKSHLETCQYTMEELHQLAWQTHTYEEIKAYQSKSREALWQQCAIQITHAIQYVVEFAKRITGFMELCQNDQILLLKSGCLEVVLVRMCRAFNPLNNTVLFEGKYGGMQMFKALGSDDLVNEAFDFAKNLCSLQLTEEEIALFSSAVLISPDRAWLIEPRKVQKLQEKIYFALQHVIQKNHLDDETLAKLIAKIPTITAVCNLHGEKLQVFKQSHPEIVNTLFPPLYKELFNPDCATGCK
# How it was run: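 HepG2, transient MRTU transfection (GAL4-UAS reporters, exogenous NR-Gal4 chimeras); 24 h compound exposure; total RNA → RT-PCR → 6-FAM primer extension → HpaI digest → CE fluorescence. Positive direction vs DMSO baseline.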
# [2] = biological target: human RAR-related Orphan Receptor gamma (RORg), RORC (gene 6097) (UniProt P51449); experiment: ATG_RORg_TRANS: Attagene TRANS-FACTORIAL HepG2 Assay for human RAR-related Orphan Receptor gamma (RORg) (AID 2283011)
# Sequence of human RAR-related Orphan Receptor gamma (RORg), RORC (gene 6097) (P51449 whole entry, looked up, the tested form may be a part): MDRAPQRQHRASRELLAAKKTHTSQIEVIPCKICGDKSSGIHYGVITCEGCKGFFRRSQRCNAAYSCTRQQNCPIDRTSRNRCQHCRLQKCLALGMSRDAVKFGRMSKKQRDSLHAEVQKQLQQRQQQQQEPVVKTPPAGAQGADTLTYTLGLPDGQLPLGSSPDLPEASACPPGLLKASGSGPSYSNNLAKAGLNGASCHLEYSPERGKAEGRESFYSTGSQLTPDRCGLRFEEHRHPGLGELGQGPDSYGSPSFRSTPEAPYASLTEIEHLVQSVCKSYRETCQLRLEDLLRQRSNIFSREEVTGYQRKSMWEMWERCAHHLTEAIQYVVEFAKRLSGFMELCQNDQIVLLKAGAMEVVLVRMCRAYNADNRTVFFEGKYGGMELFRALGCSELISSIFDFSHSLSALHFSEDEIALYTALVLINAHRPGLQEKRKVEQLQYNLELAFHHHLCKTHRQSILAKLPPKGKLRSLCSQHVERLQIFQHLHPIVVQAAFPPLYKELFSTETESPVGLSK
# How it was run: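 Transient MRTU transfection of HepG2 (TRANS format, exogenous NR-Gal4 chimera). 24 h dosing. Total RNA → oligo(dT) RT → PCR → 6-FAM labelling → HpaI cut → CE. Gain vs DMSO.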
# [3] = biological target: Retinoic acid receptor RXR-alpha (Homo sapiens) (UniProt P19793); experiment: ATG_RXRa_TRANS: Attagene TRANS-FACTORIAL HepG2 Assay for human Retinoid X Receptor alpha (RXRa) (AID 2283012)
# Sequence of Retinoic acid receptor RXR-alpha (Homo sapiens) (P19793 whole entry, looked up, the tested form may be a part): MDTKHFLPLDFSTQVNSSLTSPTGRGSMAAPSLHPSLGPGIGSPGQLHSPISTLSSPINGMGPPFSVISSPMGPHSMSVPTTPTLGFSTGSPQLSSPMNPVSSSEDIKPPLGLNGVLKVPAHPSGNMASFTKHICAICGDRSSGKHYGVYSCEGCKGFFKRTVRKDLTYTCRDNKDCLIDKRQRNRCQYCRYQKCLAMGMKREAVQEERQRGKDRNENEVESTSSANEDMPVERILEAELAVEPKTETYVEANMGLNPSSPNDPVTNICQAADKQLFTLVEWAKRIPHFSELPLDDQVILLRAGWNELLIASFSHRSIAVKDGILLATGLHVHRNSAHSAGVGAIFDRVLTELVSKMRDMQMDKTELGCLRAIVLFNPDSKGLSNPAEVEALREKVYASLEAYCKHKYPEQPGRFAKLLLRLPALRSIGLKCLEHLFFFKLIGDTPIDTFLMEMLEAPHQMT
# How it was run: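 Read-out: fluorescent reporter-transcript fragments quantified by capillary electrophoresis after RT-PCR. Transiently transfected HepG2 cells carrying GAL4-UAS reporters and NR-GAL4 chimeras were exposed to chemical for 24 h; activity scored as increase over DMSO.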
# [4] = biological target: human Retinoid X Receptor beta (RXRb), RXRB (gene 6257) (UniProt P28702); experiment: ATG_RXRb_TRANS: Attagene TRANS-FACTORIAL HepG2 Assay for human Retinoid X Receptor beta (RXRb) (AID 2283013)
# Sequence of human Retinoid X Receptor beta (RXRb), RXRB (gene 6257) (P28702 whole entry, looked up, the tested form may be a part): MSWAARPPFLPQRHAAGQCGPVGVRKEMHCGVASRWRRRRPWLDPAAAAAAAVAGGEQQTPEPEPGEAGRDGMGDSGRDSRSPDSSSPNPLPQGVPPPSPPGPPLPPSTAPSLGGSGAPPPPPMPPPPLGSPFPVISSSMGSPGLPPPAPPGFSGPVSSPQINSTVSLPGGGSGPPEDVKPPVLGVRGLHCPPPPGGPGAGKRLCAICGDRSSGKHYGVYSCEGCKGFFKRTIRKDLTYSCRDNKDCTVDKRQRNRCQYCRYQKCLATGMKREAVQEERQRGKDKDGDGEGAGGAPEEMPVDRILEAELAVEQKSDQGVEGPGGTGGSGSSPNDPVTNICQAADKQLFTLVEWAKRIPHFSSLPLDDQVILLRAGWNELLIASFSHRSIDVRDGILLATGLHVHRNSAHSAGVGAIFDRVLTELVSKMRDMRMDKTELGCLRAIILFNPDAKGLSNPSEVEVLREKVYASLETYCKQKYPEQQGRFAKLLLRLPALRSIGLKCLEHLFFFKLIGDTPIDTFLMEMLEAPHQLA
# How it was run: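 Read-out: reporter mRNA induction via RT-PCR plus capillary electrophoresis fluorescence, analysed as signal increase relative to DMSO. Cells were human HepG2, transiently transfected with GAL4-UAS reporter constructs and chimeric receptor-Gal4 fusions, dosed for 24 h.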
# [5] = biological target: human Thyroid Receptor alpha (THRa1), THRA (gene 7067) (UniProt P10827); experiment: ATG_THRa1_TRANS: Attagene TRANS-FACTORIAL HepG2 Assay for human Thyroid Receptor alpha (THRa1) (AID 2283014)
# Sequence of human Thyroid Receptor alpha (THRa1), THRA (gene 7067) (P10827 whole entry, looked up, the tested form may be a part): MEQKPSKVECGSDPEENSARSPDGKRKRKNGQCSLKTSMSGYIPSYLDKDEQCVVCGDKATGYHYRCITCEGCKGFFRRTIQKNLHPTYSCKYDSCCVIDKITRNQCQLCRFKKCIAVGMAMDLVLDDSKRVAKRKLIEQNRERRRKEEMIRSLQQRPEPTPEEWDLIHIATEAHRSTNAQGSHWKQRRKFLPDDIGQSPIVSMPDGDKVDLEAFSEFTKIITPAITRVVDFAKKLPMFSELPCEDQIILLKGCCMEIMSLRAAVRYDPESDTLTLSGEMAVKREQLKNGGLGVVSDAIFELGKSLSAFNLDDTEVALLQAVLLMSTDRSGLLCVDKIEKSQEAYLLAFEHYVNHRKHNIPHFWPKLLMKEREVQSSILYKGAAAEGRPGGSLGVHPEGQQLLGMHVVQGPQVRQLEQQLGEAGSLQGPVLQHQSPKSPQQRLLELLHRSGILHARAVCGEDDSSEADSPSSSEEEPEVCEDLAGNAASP
# How it was run: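 Transient HepG2 transfection, NR-Gal4 chimera driving GAL4-UAS reporters; 24 h compound exposure; total RNA, oligo(dT) RT, PCR, fluorescent primer extension, capillary electrophoresis. Upward direction vs DMSO control.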
# [6] = read-out: E-selectin (Homo sapiens) (UniProt P16581); experiment: BSK_3C_Eselectin: BioMAP Diversity Plus: 3C Assay for Eselectin Biomarker Activity (AID 2283015; active = hit-call score of the fitted dose curve at least 0.9, where 1 is the maximum; inactive = score below 0.9;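 for outcome: cell surface E-selectin protein quantified by ELISA 24 h after dosing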); details: primary human endothelial cells (HUVEC); actives raise or lower the signal
# How it was run: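 HUVEC, 3C stimulation; compound exposure 24 h; E-selectin by ELISA; gain- or loss-of-signal fitted bidirectionally vs DMSO baseline.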
# [7] = read-out: Interleukin-1 alpha (IL1a), IL1A (gene 3552); experiment: BSK_BE3C_IL1a: BioMAP Diversity Plus: BE3C Assay for Interleukin-1 alpha (IL1a) Biomarker Activity (AID 2283016; active = hit-call score of the fitted dose curve at least 0.9, where 1 is the maximum; inactive = score below 0.9); details: primary human bronchial epithelial cells; actives raise or lower the signal
# How it was run: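 ELISA read-out of IL-1a from human lung bronchial epithelial primary cells, 24 h post-dose. Gain or loss of signal fitted relative to DMSO negative control.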
# [8] = read-out: Monocyte Chemoattractant Protein-1 (MCP1), CCL2 (gene 6347); experiment: BSK_3C_MCP1: BioMAP Diversity Plus: 3C Assay for Monocyte Chemoattractant Protein-1 (MCP1) Biomarker Activity (AID 2283017; active = hit-call score of the fitted dose curve at least 0.9, where 1 is the maximum; inactive = score below 0.9); details: primary human endothelial cells (HUVEC); actives raise or lower the signal
# How it was run: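 HUVEC, 3C system; 24 h chemical exposure; MCP-1 by ELISA; bidirectional curve fit vs DMSO baseline.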
# [9] = read-out: Monocyte Chemoattractant Protein-1 (MCP1), CCL2 (gene 6347); experiment: BSK_4H_MCP1: BioMAP Diversity Plus: 4H Assay for Monocyte Chemoattractant Protein-1 (MCP1) Biomarker Activity (AID 2283018; active = hit-call score of the fitted dose curve at least 0.9, where 1 is the maximum; inactive = score below 0.9); details: primary human endothelial cells (HUVEC); actives raise or lower the signal
# How it was run: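 HUVEC primary cells, 24 h post-dose, MCP-1 by ELISA. Gain or loss of signal fitted bidirectionally vs DMSO baseline. Cytotoxicity: SRB stain (0.1% after 10% TCA fixation), read 560 nm, parallel cultures.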
# [10] = read-out: Human Leukocyte Antigen - DR isotype (HLADR), HLA-DRA (gene 3122); experiment: BSK_3C_HLADR: BioMAP Diversity Plus: 3C Assay for Human Leukocyte Antigen - DR isotype (HLADR) Biomarker Activity (AID 2283019; active = hit-call score of the fitted dose curve at least 0.9, where 1 is the maximum; inactive = score below 0.9;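 for outcome: ELISA of cell-surface HLA-DR on HUVEC 24 h after dosing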); details: primary human endothelial cells (HUVEC); actives raise or lower the signal
# How it was run: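 HUVEC, 3C stimulation, 24 h post-dose; HLA-DR by ELISA; bidirectional curve fit vs DMSO baseline; gain or loss of signal scored.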
# Sequence of E-selectin (Homo sapiens) (P16581 whole entry, looked up): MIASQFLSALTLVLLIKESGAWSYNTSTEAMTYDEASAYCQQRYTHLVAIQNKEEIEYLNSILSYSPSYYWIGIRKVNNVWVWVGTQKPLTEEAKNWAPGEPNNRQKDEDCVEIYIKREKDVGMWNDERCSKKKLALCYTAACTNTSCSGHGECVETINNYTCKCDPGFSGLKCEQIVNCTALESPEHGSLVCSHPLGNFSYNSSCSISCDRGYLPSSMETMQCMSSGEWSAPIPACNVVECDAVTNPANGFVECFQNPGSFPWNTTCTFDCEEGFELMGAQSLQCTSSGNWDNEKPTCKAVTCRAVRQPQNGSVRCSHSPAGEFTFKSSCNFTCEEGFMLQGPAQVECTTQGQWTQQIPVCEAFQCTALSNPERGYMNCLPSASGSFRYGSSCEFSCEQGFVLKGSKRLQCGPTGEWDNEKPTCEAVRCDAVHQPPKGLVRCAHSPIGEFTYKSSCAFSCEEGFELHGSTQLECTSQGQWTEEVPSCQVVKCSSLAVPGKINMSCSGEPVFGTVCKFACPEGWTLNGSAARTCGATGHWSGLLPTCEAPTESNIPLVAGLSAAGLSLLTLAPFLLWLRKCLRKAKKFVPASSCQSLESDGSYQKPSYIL
smiles,measurement,setting,value
O=c1cccc[nH]1,outcome,[1],inactive
same,outcome,[2],inactive
same,outcome,[3],inactive
same,outcome,[4],inactive
CC(C)C(=O)OCc1ccccc1,outcome,[1],inactive
same,outcome,[3],inactive
O=c1[nH]cccc1O,outcome,[1],inactive
same,outcome,[2],inactive
same,outcome,[5],inactive
Cc1ccc([N+](=O)[O-])c(C)c1,outcome,[1],inactive
same,outcome,[2],inactive
same,outcome,[3],inactive
same,outcome,[4],inactive
same,outcome,[5],inactive
COC(F)(C(F)F)C(F)(F)F (centres undefined),outcome,[1],inactive
same,outcome,[2],inactive
same,outcome,[3],inactive
same,outcome,[5],inactive
same,outcome,[6],inactive
same,outcome,[7],inactive
same,outcome,[8],inactive
same,outcome,[9],inactive
same,outcome,[10],inactive
CCOC(OCC)OCC,outcome,[1],inactive
same,outcome,[2],inactive
same,outcome,[3],inactive
CCC/C=C/CO,outcome,[1],inactive
same,outcome,[3],inactive
same,outcome,[4],inactive
Brc1ccccn1,outcome,[1],inactive
same,outcome,[2],inactive
same,outcome,[3],inactive
same,outcome,[5],inactive
CCOCN(C(=O)CS(=O)(=O)O)c1c(C)cccc1CC,outcome,[1],inactive
same,outcome,[2],inactive
same,outcome,[5],inactive
N#Cc1ccccc1O,outcome,[1],inactive
same,outcome,[2],inactive
same,outcome,[3],inactive
same,outcome,[4],inactive
CC(C)(C)c1cc(CCC(=O)OCC(COC(=O)CCc2cc(C(C)(C)C)c(O)c(C(C)(C)C)c2)(COC(=O)CCc2cc(C(C)(C)C)c(O)c(C(C)(C)C)c2)COC(=O)CCc2cc(C(C)(C)C)c(O)c(C(C)(C)C)c2)cc(C(C)(C)C)c1O,outcome,[1],inactive
same,outcome,[2],inactive
same,AC50,[4],22.3 µM (active)
Cc1cc(=O)[nH]c(C(C)C)n1,outcome,[1],inactive
same,outcome,[2],inactive
same,outcome,[4],inactive
O=C1C=CC(=O)N1c1ccc(Cc2ccc(N3C(=O)C=CC3=O)cc2)cc1,outcome,[1],inactive
same,outcome,[2],inactive
same,outcome,[3],inactive
same,outcome,[4],inactive
same,outcome,[5],inactive
same,AC50,[6],8.52 µM (active)
same,AC50,[7],3.26 µM (active)
same,AC50,[8],8.09 µM (active)
same,AC50,[9],7.61 µM (active)
same,AC50,[10],5.74 µM (active)
O=S(=O)(O)c1ccc(Cl)cc1,outcome,[1],inactive
same,outcome,[3],inactive
CSc1ccc(Cl)cc1,outcome,[1],inactive
same,outcome,[2],inactive
same,outcome,[5],inactive
C=CCOC(=O)CC(C)C,outcome,[1],inactive
same,outcome,[2],inactive
Cc1cc(O)c(C(C)(C)C)cc1C(C)(C)C,outcome,[1],inactive
same,outcome,[2],inactive
same,AC50,[3],7.4 µM (active)
same,AC50,[4],2.58 µM (active)
same,outcome,[5],inactive
same,AC50,[6],3.91 µM (active)
same,AC50,[7],4.77 µM (active)
same,AC50,[8],4.59 µM (active)
same,AC50,[9],3.83 µM (active)
same,AC50,[10],3.17 µM (active)
O=S(=O)(O)CCC(F)(F)C(F)(F)C(F)(F)C(F)(F)C(F)(F)C(F)(F)C(F)(F)C(F)(F)F,outcome,[1],inactive
same,outcome,[2],inactive
same,outcome,[3],inactive
same,outcome,[6],inactive
same,outcome,[7],inactive
same,outcome,[8],inactive
same,outcome,[9],inactive
same,outcome,[10],inactive
CC(=O)c1ccccc1N,outcome,[1],inactive
same,outcome,[2],inactive
same,outcome,[3],inactive
same,outcome,[4],inactive
same,outcome,[5],inactive
CN(N=O)C(=O)N[C@@H]1[C@@H](O)[C@H](O)[C@@H](CO)O[C@@H]1O,outcome,[1],inactive
same,outcome,[2],inactive
same,outcome,[3],inactive
same,outcome,[5],inactive
CCc1cc(Cc2cc(CC)c(N)c(CC)c2)cc(CC)c1N,outcome,[1],inactive
same,outcome,[3],inactive
Nc1c(Br)cc([N+](=O)[O-])cc1Br,outcome,[1],inactive
same,outcome,[2],inactive
same,outcome,[3],inactive
same,outcome,[5],inactive
O=S(=O)(Cl)C(F)(F)C(F)(F)C(F)(F)C(F)(F)C(F)(F)C(F)(F)C(F)(F)C(F)(F)F,outcome,[1],inactive
same,outcome,[2],inactive
same,outcome,[3],inactive
same,outcome,[4],inactive
same,AC50,[6],46.5 µM (active) and 39.2 µM (active)
same,AC50,[7],46.4 µM (active) and 47.1 µM (active)
same,outcome,[8],inactive
same,AC50,[9],22.3 µM (active)
same,outcome,[9],inactive
same,outcome,[10],inactive
CCc1cccc(C)c1N(C(=O)C(=O)O)C(C)COC (centres undefined),outcome,[1],inactive
same,outcome,[2],inactive
same,outcome,[3],inactive
same,outcome,[4],inactive
O=C(O)C(F)(F)C(F)(F)C(F)(F)C(F)(F)C(F)(F)C(F)(F)C(F)F,outcome,[1],inactive
same,outcome,[2],inactive
same,outcome,[3],inactive
same,outcome,[4],inactive
same,outcome,[5],inactive
same,outcome,[6],inactive
same,outcome,[7],inactive
same,outcome,[8],inactive
same,outcome,[9],inactive
same,outcome,[10],inactive
O=C(O)CCC(F)(F)C(F)(F)C(F)(F)C(F)(F)C(F)(F)C(F)(F)C(F)(F)F,outcome,[1],inactive
same,outcome,[2],inactive
same,outcome,[3],inactive
same,AC50,[4],41.3 µM (active)
same,outcome,[6],inactive
same,outcome,[7],inactive
same,outcome,[8],inactive
same,outcome,[9],inactive
same,outcome,[10],inactive
CCOC(=O)C1CC(=O)C(=C(O)C2CC2)C(=O)C1 (centres undefined),outcome,[1],inactive
COC(=O)c1ccc(C=O)cc1,outcome,[1],inactive
same,outcome,[2],inactive
O=C(c1ccccc1)c1ccc(O)cc1O,outcome,[1],inactive
same,outcome,[2],inactive
same,AC50,[4],35 µM (active)
same,outcome,[5],inactive
same,outcome,[6],inactive
same,outcome,[7],inactive
same,outcome,[8],inactive
same,outcome,[9],inactive
same,outcome,[10],inactive
Cc1cc(C)c(O)c(C(C)(C)C)c1,outcome,[1],inactive
same,outcome,[2],inactive
same,outcome,[3],inactive
same,AC50,[4],28.9 µM (active)
same,outcome,[5],inactive
same,AC50,[6],28.9 µM (active)
same,AC50,[7],32.6 µM (active)
same,AC50,[8],29 µM (active)
same,AC50,[9],30.7 µM (active)
same,AC50,[10],15.8 µM (active)
CCCCCC/C=C/CCCCCCCC(=O)O,outcome,[1],inactive
same,outcome,[2],inactive
same,AC50,[3],100 µM (active)
